The values below come from PubChem BioAssay AID1508600 (Functional Genomics Laboratory (NCATS/FGL), 2020).

Among all 53,000 sequences or so, about 3,700 (7%) were called active.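 The calls were made as follows: active = gene knockdowns whose robust z-score for IL-1 alpha signal is at least 2 or at most -2, so actives lie on both sides; inactive = the rest.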 The sample as a whole holds a higher share of actives than the screen did.

The experiment can be described thus: Components of the Cytosolic LPS Sensing Pathway: Gene Identification via Genome-wide siRNA Screen.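 Also: robust z of the log signal after scaling to non-targeting control siRNA wells of the plate.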 The conditions noted are these: RAW264.7 macrophages, IL-1a HTRF, actives lie on both sides, screened at 100 nM (by protocol), cells primed 5 h with Pam3CSK4 first. Put shortly: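 RAW264.7 mouse macrophages reverse-transfected with single siRNAs (100 nM final) for 48h, primed with Pam3CSK4 for 5 hours, then transfected with LipidA for 24 hour. Supernatant IL-1a read by HTRF; values normalized to negative-control median, log-transformed robust z-scores.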
As for GGUACUACACCUUUGAUGATT against Fibp, the z-score is -0.497 (inactive).

As to GGAAAUAUUGUCAUCAUGGTT against Olfr1302, the z-score was -0.483 (inactive).

For the sequence GCGGGAACUUAAAGUUUACTT against Yars, the z-score is 3.18 (active).

For the sequence GCAUAUAAUGUCUAACUCGTT against Eml4, the z-score was -0.0328 (inactive).

Regarding GGAUUUCAAAAACCACGUGTT against Snx1, the z-score is 1.14 (inactive).

Consider GGCUUCAUGCCUUAUCCACTT against Fam166a, for which the z-score was -0.314 (inactive).

On to GGGAGAGACAGAAAGCUUUTT against Olfr213, for which the z-score is 1.61 (inactive).

As for GGUCUACCUAAAACUGGAGTT against Cbln4, the z-score was 0.337 (inactive).

For the sequence GGUCAAGAGUGCAUUCAAATT against Olfr1445, the z-score is 0.266 (inactive).

Take CCCUCUCUUUGGAUACACATT against Tenm4: the z-score is -2.98 (active).

Regarding GCUAUGUAAGACAUUUAACTT against Ccdc162, the z-score is 1.6 (inactive).

GGAAGACUUUCUGGACAUATT against Sgk2: the z-score is 2.44 (active).

On to CCUGCAUCGUACGCUACUUTT against Pcgf2, for which the z-score is -1.83 (inactive).

Consider CCUAUUGUAGCAAGUUACATT against H3c7, for which the z-score was 1.15 (inactive).

GGGAGCAAACGAGAAGAUATT against Gjd2: the z-score is 4.09 (active).

On to GGAGGUAGGAGCCAUAAGATT against Pter, for which the z-score is -0.58 (inactive).

In the case of GGCACAAGAGCAAAGGCUUTT against Gmppb, the z-score is -0.575 (inactive).

For CUACUUCGAGAACAUGGGUTT against Tpgs1, the z-score is -0.749 (inactive).

As to AGUGUAACUGCAGAAGCCUTT against Olfr207, the z-score is -1.3 (inactive).

CCUGUACCCGAACAUACCATT against Fabp12: the z-score was -1.06 (inactive).

Consider GGAGAUGAUGAUUUACAAATT against Spred1, for which the z-score is 0.723 (inactive).

Take GGAAAUAUGAUAGAAUGCCTT against Pramel32: the z-score is 0.17 (inactive).

With GGUGAUGAUGUCAUACAAATT against Cav1, the z-score is 3.12 (active).

Take GGCUAAACUGAAGGAAUUCTT against Fkbp10: the z-score is 0.875 (inactive).

As for GCAAAUCAUGACUAUUGUATT against Atat1, the z-score is 0.00079 (inactive).

For the sequence GGAAGAAGCAGGUGAUUAATT against Grb14, the z-score was -1.24 (inactive).

Regarding CCUUUGUCCGGUCCAUUCCTT against Hk1, the z-score was -0.654 (inactive).

In the case of GGACAAUGAACUGAUUACCTT against Ap1s2, the z-score was 0.992 (inactive).

GGUACACUAUGAGGUCUGCTT against Traf2: the z-score is 2.07 (active).

In the case of GGAUAUUGAUUCAGUCAAGTT against Rac2, the z-score is -1.16 (inactive).

For the sequence CCAGAAAUUGACAAAAAGUTT against Etfa, the z-score was 0.492 (inactive).

For the sequence GCUCUUAGAGAUUUGUUUGTT against Usp14, the z-score was 0.389 (inactive).

GGCCAUAGUCCUGUUCACCTT against Nr2f2: the z-score is 0.492 (inactive).

Take CGGGCAGCUAGAUUUCCAATT against S100a11: the z-score was 2.86 (active).

With GGGUCUUCUUCCUGAGUGUTT against Ak8, the z-score was -1.67 (inactive).

GGAAACCGUUCUCAUUAAATT against Mrpl30: the z-score was 0.599 (inactive).

Turning to GGCACUUCACAGACUUAGUTT against Selp, the z-score is -0.682 (inactive).

Regarding GGGACAAGUGGUUGAAACCTT against Prmt8, the z-score was -2.01 (active).

In the case of CCAGGAUCAUUCUUCUGAATT against Chrna7, the z-score is -0.563 (inactive).

As for GCCCUUUCCGUCUGAAAUCTT against Hydin, the z-score was 2.06 (active).

As for GGUCCUUAACCGCUAUGCATT against Esrp2, the z-score was 0.294 (inactive).

For the sequence GGAGGGAAAACCACAAGACTT against Dppa4, the z-score is 0.514 (inactive).

For CCGUGUGAAUCCCUGCAUUTT against Aldoa, the z-score is -2.85 (active).

On to GGUCCAAGCCUUUUCUAGATT against Glmp, for which the z-score was 0.305 (inactive).

Regarding GGACUAUUGUCUCAUUUGATT against Olfr1189, the z-score was 1.04 (inactive).

For GGCUAAGGGUAACGUGCUGTT against Bri3, the z-score is -0.263 (inactive).

Take GGAUGAAACGGGUGCCUAUTT against Kctd5: the z-score was 3.33 (active).

Consider GGACAUGAAGAUCAAGUCCTT against Rps2, for which the z-score was -0.109 (inactive).

For the sequence “GGUUCCUUAAUCACUUUGCTT against Ndufa9”, the z-score is -0.139 (inactive).

As for GCAGUUUGUGGAUAUGUCATT against Treh, the z-score is 0.604 (inactive).

With GGUGCUCUCAGGAAAGUUGTT against Olfr1157, the z-score is 0.82 (inactive).

As for GGUGCUGAGGCUGAUUCUCTT against Capn15, the z-score was 3.35 (active).

As for GCCUUACAUGAGCCCAUGUTT against Olfr550, the z-score is -1.96 (inactive).

Take GGCAGUGUACAUCUGGAUATT against Olfr611: the z-score is 1.85 (inactive).

As to CGGACACAUGAUUGUCUUCTT against Npas1, the z-score is 1.25 (inactive).

GCAUAUCUAUAACAGAGCCTT against Rnase2a: the z-score is -1.23 (inactive).

As to GGCAGUGCUGGCAACAAAUTT against Hsd3b5, the z-score was -0.884 (inactive).

Consider GGACUACCAAUACGAACUGTT against Il23a, for which the z-score was 2.22 (active).

Consider GGUACAAAGACUGACGAGUTT against Gnptg, for which the z-score is 0.00278 (inactive).

As for CCUAUUAAUAUGGAAAGUGTT against Arcn1, the z-score is 0.675 (inactive).

In the case of GGAUUGAAGCAGGCAGCUUTT against Purb, the z-score is -0.787 (inactive).

In the case of GGUCCACACCAGACAUCAATT against Wfdc5, the z-score was 0.263 (inactive).

Regarding GGGCACACAUAUGACCGUUTT against Rrad, the z-score is 0.261 (inactive).

Take GGCCCUAUUAGAGAUAAAATT against Robo3: the z-score is -1.2 (inactive).

For GGCAAUGUGCCCAAUAUCATT against Rfc2, the z-score was -1.61 (inactive).

Turning to GGUUCAGAUGUCUGAUAAATT against Mrm3, the z-score was 1.43 (inactive).

In the case of GGCCGUCACUACUCUGAAATT against Mgst2, the z-score was -2.29 (active).

For the sequence GGCGACACAAUAAGACAGATT against Wdr19, the z-score was 0.648 (inactive).

On to GCGUGAACCUCCUUCUUGATT against Ramp3, for which the z-score is -1.29 (inactive).

In the case of GCUUACCAAAAGGAUAUCCTT against Zfand2b, the z-score is -1.94 (inactive).

Turning to CCACGAGGAGCUCAUUUUCTT against Dhfr, the z-score was 0.385 (inactive).

Take CCAGCUUUGGGAAAUACCGTT against Sertad1: the z-score is -2.39 (active).

Regarding GCCUCUUAUUUGGUUACGATT against Best3, the z-score is 0.605 (inactive).

Turning to GGAUAAAGGAAAAGAAACATT against Rcvrn, the z-score was -1.34 (inactive).

Consider GGAGCUAAGGGAACAAUUATT against Psmc6, for which the z-score was -2.1 (active).

GGAAUGAGGGUAAUGAAUATT against Plin3: the z-score was -1.74 (inactive).

As for GGCACUGCACUUUAACAUATT against Serpinb7, the z-score was -0.402 (inactive).

With CGAGCACUAUUUUGGAUUATT against Usp12, the z-score is 0.0102 (inactive).

Turning to GGCCAAGAAAAUCCUGUGGTT against Mfsd5, the z-score is -2.71 (active).

For the sequence GGUUUUUCAGCUUUGGAACTT against Decr1, the z-score is -0.822 (inactive).

Take GCUGCACGAUGCAUGGUUUTT against Asic3: the z-score is 1.43 (inactive).

For GGGUCAAUCAGAAGCUAGGTT against Creb3l4, the z-score is -0.573 (inactive).

With GGACAGAGUUACCUAGGCATT against Ticrr, the z-score is -2.81 (active).

On to GGCUUUAACAUCAAAGCAATT against Mgarp, for which the z-score was 0.0459 (inactive).

CCAUACCGAUCAAAUUCCCTT against Pfn2: the z-score is -0.596 (inactive).

For GGAAGAAUCCUCCAUGGAGTT against Mrpl24, the z-score is 1.35 (inactive).

Take CCCUAAAAGACAAAGUGCUTT against Cmtm3: the z-score was 0.877 (inactive).

For the sequence GCUACAGUAGUAAGACUAATT against Usp53, the z-score was 2.67 (active).

Consider CCUCACAAUAUCUUUAGAATT against Cep162, for which the z-score was -0.0322 (inactive).

In the case of GGCUCUGUGACCAAGAUUUTT against Rtca, the z-score is -1.48 (inactive).

Consider GCAUGUUUCUAAACUUAGUTT against Sh3rf2, for which the z-score is -0.432 (inactive).

In the case of GUUCCCUGCCUGGCAGAAUTT against Foxd2, the z-score is 3.8 (active).

Turning to GGAAUUUAAGGAAGCUGCUTT against Homer1, the z-score is -0.698 (inactive).

On to GGCAAUGUUUACAAGUUCCTT against Ralgps1, for which the z-score is 0.491 (inactive).

For the sequence GGAUCAGAGAAGGAAAAAATT against Hspa12a, the z-score was -1.98 (inactive).

For the sequence GGAUUUCAAAGUGCUUUGCTT against Kifap3, the z-score was 3.44 (active).

For the sequence GGGAAUUACAGCACACAAUTT against Treml4, the z-score was -0.21 (inactive).

Take CCUUUCCUACUCUGUACCCTT against Abcg1: the z-score is 2.22 (active).

On to GGUGGUGAAUAUGAUGAUATT against Tsr1, for which the z-score was -0.712 (inactive).

GGAGGAGAAGAAACACCUGTT against Klc1: the z-score was -1.73 (inactive).

As for GCUAAACUCCACCAAGACATT against Grid2ip, the z-score was 0.338 (inactive).

In the case of CCUACUCGUGUCGUGAUAATT against Rxrb, the z-score was -0.841 (inactive).

As to GCCUCCUUUGCUUCAUUUCTT against Fcer1g, the z-score was 1.83 (inactive).

For the sequence GCAUGAUCAAAUUGUAUCUTT against Nde1, the z-score was -2.21 (active).

For the sequence GCAAGCUGAGCAUUGAUGATT against Csk, the z-score was 0.0106 (inactive).

As to GGGUCUCCAAUCCCUCAGUTT against Kir3dl2, the z-score is 0.489 (inactive).

Take GGUUGUGCCAGAGGAGAUUTT against Scrib: the z-score was 0.963 (inactive).

GCCUGAAUUUGUAAGCAGUTT against Fgf1: the z-score was 0.0666 (inactive).
